Where “and” joins values, the source holds several entries; their conditions need not be identical. Identical values can stand only once. Records with an inconclusive call do not appear. Some compounds were tested as several samples or in several runs, with calls that do not always agree. Calls of active or inactive are those of the source. Rule for the calls, unless noted: active = hit-call score of the fitted dose curve at least 0.9, where 1 is the maximum; inconclusive = response in the unintended direction; inactive = score below 0.9.

This is an account of results in PubChem BioAssay (EPA / NIEHS).

For experiment [1], the target named is human Peroxisome Proliferator-activated Receptor delta (PPARd), PPARD (gene 5467) (UniProt Q03181). Description: ATG_PPARd_TRANS: Attagene TRANS-FACTORIAL HepG2 Assay for human Peroxisome Proliferator-activated Receptor delta (PPARd) (AID 2283002). Put shortly:
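Transient HepG2 transfection (multiple GAL4-UAS RTUs, chimeric receptor-Gal4); 24 h dosing; total RNA → oligo(dT) RT → PCR → 6-FAM primer extension → HpaI cut → CE. Positive direction vs DMSO.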

The target in experiment [2] is Peroxisome proliferator-activated receptor gamma (Homo sapiens) (UniProt P37231). Description: ATG_PPARg_TRANS: Attagene TRANS-FACTORIAL HepG2 Assay for human Peroxisome Proliferator-activated Receptor-gamma (PPARg) (AID 2283007). Put shortly:
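After 24 h of chemical exposure, transfected HepG2 cells carrying PPARγ-Gal4 chimera reporter constructs are lysed for RNA. Reporter transcripts are measured by RT-PCR and capillary electrophoresis with fluorescent labelling, and gain of signal is fitted versus DMSO.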

Experiment [3] concerns the target Nuclear receptor subfamily 1 group I member 2 (Homo sapiens) (UniProt O75469). Description: ATG_PXR_TRANS: Attagene TRANS-FACTORIAL HepG2 Assay for human Pregnane X Receptor (PXR) (AID 2283008). The method, boiled down: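 Fluorescence intensity of FAM-labelled, HpaI-digested reporter amplicons, separated by capillary electrophoresis, quantifies induction. HepG2 cells with PXR-Gal4 trans-reporter system were exposed 24 h; DMSO defines baseline.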

In experiment [4] the target is sheep Cyclooxygenase-1 (Cox1), PTGS1 (gene 443551) (UniProt P05979). Description: NVS_ENZ_oCOX1: NovaScreen (NVS) Enzymatic Assay for sheep Cyclooxygenase-1 (Cox1) (AID 2283239).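 Note: actives reduce cyclooxygenase activity so potencies are for inhibitors.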 Put shortly: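 Ovine seminal vesicle extract; absorbance (colorimetric) enzyme read-out at 0.66 h post-dose. Primary: single conc 25 uM, duplicate. Follow-up: concentration series on actives. Activity = signal loss vs DMSO baseline.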

A short description of experiment [5]: CCTE_Harrill_HTTr_Viability_MCF7: CCTE's 6-hour Cell Viability Assessment for the High-Throughput Transcriptomics (HTTr) Platform, in MCF-7 cells cultured in DMEM + 10% fetal bovine serum, Harrill Lab (AID 2284010; active = hit-call score of the fitted dose curve at least 0.9, where 1 is the maximum; inactive = score below 0.9). The method, boiled down: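 Cells were dosed with chemicals in an eight-point dilution series, imaged 6 hours later for propidium iodide uptake, and the endpoint was analyzed by bidirectional fitting against DMSO as negative control.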

Experiment [6] is described as follows: CCTE_Harrill_HTTr_Apoptosis_MCF7: CCTE's 6-hour Apoptosis Assessment for the High-Throughput Transcriptomics (HTTr) Platform, in MCF-7 cells cultured in DMEM + 10% fetal bovine serum, Harrill Lab (AID 2284011; active = hit-call score of the fitted dose curve at least 0.9, where 1 is the maximum; inactive = score below 0.9). The method, boiled down: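 Read-out: CellEvent Caspase 3/7 Green signal by high content imaging, gain-of-signal indicating apoptosis. MCF-7 cells, DMEM + 10% FBS, eight-point dilution series, 6 h exposure. Curves fitted bidirectionally relative to DMSO negative control.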

The target in experiment [7] is human CYP2C8, CYP2C8 (gene 1558) (UniProt P10632). Description: NVS_ADME_hCYP2C8: NovaScreen (NVS) CYP450-related Enzyme Activity (ADME) Assay for human CYP2C8 (AID 2283104; active = hit-call score of the fitted dose curve at least 0.9, where 1 is the maximum; inactive = score below 0.9). The method, boiled down: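 Recombinant human CYP2C8 with fluorogenic substrate, 0.5 h, fluorescence intensity; signal loss fitted versus acetonitrile. Screened in duplicate at 10 uM, then actives run in concentration-response up to 20 uM.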
Chain of human CYP2C8, CYP2C8 (gene 1558) (P10632 whole entry, looked up): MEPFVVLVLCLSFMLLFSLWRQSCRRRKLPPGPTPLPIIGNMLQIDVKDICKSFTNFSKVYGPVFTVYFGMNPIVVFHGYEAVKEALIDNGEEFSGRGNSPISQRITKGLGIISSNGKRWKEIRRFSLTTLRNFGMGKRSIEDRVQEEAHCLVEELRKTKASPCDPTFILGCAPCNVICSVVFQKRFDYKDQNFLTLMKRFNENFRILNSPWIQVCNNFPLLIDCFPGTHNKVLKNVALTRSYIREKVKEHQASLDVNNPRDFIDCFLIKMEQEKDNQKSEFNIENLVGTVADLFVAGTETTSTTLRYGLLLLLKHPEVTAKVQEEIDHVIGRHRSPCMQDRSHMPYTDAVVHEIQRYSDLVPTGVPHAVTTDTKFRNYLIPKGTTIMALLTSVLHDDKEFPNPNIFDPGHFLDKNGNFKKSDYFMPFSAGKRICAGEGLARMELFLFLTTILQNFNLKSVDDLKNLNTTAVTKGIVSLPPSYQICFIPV

Experiment [8] has as its target Cellular tumor antigen p53 (Homo sapiens) (UniProt P04637). Description: TOX21_p53_BLA_p3_ratio: Tox21 HCT-116 p53 Agonism Beta-lactamase Assay, Ratio, Phase 3 (AID 2283596). The method, boiled down: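 HCT116 p53-bla cells (4000/well) given compound in DMSO (217-fold dilution) after 5 h, incubated 16 h at 37C. CCF4-AM substrate 2 h at room temperature; 460/530 nm emission ratio, gain fitted against DMSO.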

Experiment [9] has the same target. Description: TOX21_p53_BLA_p5_ratio: Tox21 HCT-116 p53 Agonism Beta-lactamase Assay, Ratio, Phase 5 (AID 2283599). Put shortly: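 Beta-lactamase reporter ratio (blue 460 nm over green 530 nm, 405 nm excitation) after 2 h CCF4-AM loading, in HCT-116 cells exposed 16 h at 37 C to compounds pinned at 217-fold dilution. Increases relative to DMSO baseline scored.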

Experiment [10] shares this target. Description: TOX21_p53_BLA_p4_ratio: Tox21 HCT-116 p53 Agonism Beta-lactamase Assay, Ratio, Phase 4 (AID 2283601). The method, boiled down: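 Signal is the blue/green (460nm/530nm) ratio of cleaved versus uncleaved CCF4-AM substrate, read after 2 h substrate loading. Cells were HCT116 carrying the p53-responsive beta-lactamase reporter, dosed 16 h at 37C, 5% CO2; CellTiter-Glo measured in parallel.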

For experiment [11], the target named is human Ephrin type-B Receptor 2 (EphB2), EPHB2 (gene 2048) (UniProt P29323). Description: NVS_ENZ_hEphB2: NovaScreen (NVS) Enzymatic Assay for human Ephrin type-B Receptor 2 (EphB2) (AID 2283156). Put shortly:
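Recombinant kinase with fluorescent substrate, product separated by electrophoretic mobility shift, read 1 h after dosing. Duplicate 25 uM screen, then singleton concentration-response to 50 uM max; loss of signal versus DMSO.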

Experiment [12] deals with rat CYP1A2, Cyp1a2 (gene 24297) (UniProt P04799). Description: NVS_ADME_rCYP1A2: NovaScreen (NVS) CYP450-related Enzyme Activity (ADME) Assay for rat CYP1A2 (AID 2283115). The method, boiled down: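 Cell-free recombinant rat enzyme with fluorogenic substrate, read by fluorescence intensity 1 hour after dosing. Loss of signal versus acetonitrile negative control; primary screen at 10 uM in duplicate, actives followed in concentration series.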

Experiment [13] relates to rat Monoamine Oxidase, MAO-A, Peripheral (MAOAP), gene 29253. Description: NVS_ENZ_rMAOAP: NovaScreen (NVS) Enzymatic Assay for rat Monoamine Oxidase, MAO-A, Peripheral (MAOAP) (AID 2283237). Put shortly: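 Rat liver mitochondrial membranes served as the MAO-A source, with enzyme activity measured by radiometric scintillation counting 1.17 hours after dosing. Loss of signal was fitted against DMSO; primary screen used 25 uM in duplicate, follow-up used concentration series.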

For experiment [14], the target named is human Caspase 10 (CASP10), CASP10 (gene 843) (UniProt Q92851). Description: NVS_ENZ_hCASP10: NovaScreen (NVS) Enzymatic Assay for human Caspase 10 (CASP10) (AID 2283133). Put shortly:
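Recombinant human caspase-10 from E. coli, cell-free fluorogenic substrate assay read 1 h after dosing. Primary duplicate screen at 25 uM; hits (e.g. ≥30% inhibition) run singly in concentration-response up to 50 uM, normalised to DMSO.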

The target of experiment [15] is human Caspase 2 (CASP2), CASP2 (gene 835) (UniProt P42575). Description: NVS_ENZ_hCASP2: NovaScreen (NVS) Enzymatic Assay for human Caspase 2 (CASP2) (AID 2283135). Put shortly: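 E. coli-expressed enzyme in a cell-free protease assay, fluorescence read 1 h after dosing. Compounds at 25 uM in duplicate, with concentration-response up to 50 uM for hits; loss of signal against DMSO baseline.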
Chain of human Caspase 2 (CASP2), CASP2 (gene 835) (P42575 whole entry, looked up): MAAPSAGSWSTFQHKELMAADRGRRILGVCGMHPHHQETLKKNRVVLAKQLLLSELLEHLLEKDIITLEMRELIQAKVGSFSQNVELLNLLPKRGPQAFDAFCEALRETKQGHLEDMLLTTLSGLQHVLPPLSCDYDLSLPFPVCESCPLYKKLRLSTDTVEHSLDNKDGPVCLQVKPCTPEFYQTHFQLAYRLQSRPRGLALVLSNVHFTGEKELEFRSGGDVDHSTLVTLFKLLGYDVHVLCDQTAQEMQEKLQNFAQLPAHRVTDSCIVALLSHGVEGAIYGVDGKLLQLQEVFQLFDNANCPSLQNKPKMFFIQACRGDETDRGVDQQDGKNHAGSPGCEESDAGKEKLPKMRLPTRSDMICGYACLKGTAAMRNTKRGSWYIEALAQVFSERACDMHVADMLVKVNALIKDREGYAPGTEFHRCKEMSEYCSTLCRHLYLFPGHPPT

For experiment [16], the target named is human Aurora Kinase A - serine/threonine-protein Kinase 6 (AurA), AURKA (gene 6790) (UniProt O14965). Description: NVS_ENZ_hAurA: NovaScreen (NVS) Enzymatic Assay for human Aurora Kinase A - serine/threonine-protein Kinase 6 (AurA) (AID 2283142). The method, boiled down: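 Cell-free enzymatic assay with human Aurora A, 1 hour after dosing. Fluorescent substrate turnover detected after electrophoretic mobility shift separation of substrate and product. Screened at 25 uM, actives retested in concentration-response up to 50 uM.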
Chain of human Aurora Kinase A - serine/threonine-protein Kinase 6 (AurA), AURKA (gene 6790) (O14965 whole entry, looked up): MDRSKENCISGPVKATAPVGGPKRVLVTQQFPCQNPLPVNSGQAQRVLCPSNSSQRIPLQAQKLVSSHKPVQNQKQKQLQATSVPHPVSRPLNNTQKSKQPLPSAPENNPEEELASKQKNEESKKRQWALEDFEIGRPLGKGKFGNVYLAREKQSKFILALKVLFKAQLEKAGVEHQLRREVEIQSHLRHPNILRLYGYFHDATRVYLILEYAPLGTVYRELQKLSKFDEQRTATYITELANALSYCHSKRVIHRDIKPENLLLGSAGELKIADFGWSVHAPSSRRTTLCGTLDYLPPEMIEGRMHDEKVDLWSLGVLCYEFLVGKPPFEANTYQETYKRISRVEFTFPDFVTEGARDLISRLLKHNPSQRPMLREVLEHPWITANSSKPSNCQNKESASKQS

Experiment [17] has as its target Protein deacetylase HDAC6 (Homo sapiens) (UniProt Q9UBN7). Description: NVS_ENZ_hHDAC6: NovaScreen (NVS) Enzymatic Assay for human Histone Deacetylase 6 (HDAC6) (AID 2283164). The method, boiled down: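 Recombinant human HDAC6 with fluorescent substrate, 1 h; product separated from substrate by electrophoretic mobility shift. Primary screen in duplicate at 25 uM; actives retested singly in concentration-response up to 50 uM, fitted relative to DMSO.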

The target of experiment [18] is human IkappaB Kinase alpha (IKKa), CHUK (gene 1147) (UniProt O15111). Description: NVS_ENZ_hIKKa: NovaScreen (NVS) Enzymatic Assay for human IkappaB Kinase alpha (IKKa) (AID 2283167). The method, boiled down: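 Cell-free recombinant human IKKa with fluorescent substrate, product separated by electrophoretic mobility shift; read 1 hour after dosing. Primary screen duplicate at 25 uM, actives then concentration-response up to 50 uM; loss of signal relative to DMSO.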

Experiment [19] concerns the target human Mitogen-Activated Protein Kinase 1 (MAPK 1), MAPK1 (gene 5594) (UniProt P28482). Description: NVS_ENZ_hMAPK1: NovaScreen (NVS) Enzymatic Assay for human Mitogen-Activated Protein Kinase 1 (MAPK 1) (AID 2283175). The method, boiled down: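 Cell-free recombinant human MAPK1 enzymatic assay, fluorescence/electrophoretic mobility shift read at 1 h; loss of signal vs DMSO. Primary screen in duplicate at 25 uM; actives (e.g. ≥30% inhibition) run as concentration-response up to 50 uM.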

Experiment [20] deals with human MET Proto-Oncogene, Receptor Tyrosine Kinase (MET), MET (gene 4233) (UniProt P08581). Description: NVS_ENZ_hMet: NovaScreen (NVS) Enzymatic Assay for human MET Proto-Oncogene, Receptor Tyrosine Kinase (MET) (AID 2283180). Put shortly:
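Cell-free MET kinase assay using recombinant protein and fluorescent substrate, with mobility-shift separation; read 1 h after dosing. Primary duplicate at 25 uM; actives in singleton concentration-response to 50 uM maximum. Signal loss versus DMSO.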

Experiment [21] addresses human p21 Activated Kinase 4 (PAK4), PAK4 (gene 10298) (UniProt O96013). Description: NVS_ENZ_hPAK4: NovaScreen (NVS) Enzymatic Assay for human p21 Activated Kinase 4 (PAK4) (AID 2283189). Put shortly: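 Cell-free recombinant human PAK4 activity assay; fluorescent substrate and product separated by electrophoretic mobility shift, read 1 h after dosing. Initially tested in duplicate at 25 uM, relative to DMSO baseline.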

Experiment [22] concerns the target human Tyrosine Protein Kinase Receptor Tie-2 (Tie2), TEK (gene 7010) (UniProt Q02763). Description: NVS_ENZ_hTie2: NovaScreen (NVS) Enzymatic Assay for human Tyrosine Protein Kinase Receptor Tie-2 (Tie2) (AID 2283225). The method, boiled down: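 Recombinant human Tie2 kinase activity was read cell-free by fluorescence with electrophoretic mobility shift, 1 hour after dosing. The screen used 25 uM in duplicate, then concentration-response up to 50 uM. Signal loss was scored against DMSO.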

In experiment [23] the target is rat Monoamine Oxidase, MAO-B, Peripheral (MAOBP), Maob (gene 25750) (UniProt P19643). Description: NVS_ENZ_rMAOBP: NovaScreen (NVS) Enzymatic Assay for rat Monoamine Oxidase, MAO-B, Peripheral (MAOBP) (AID 2283242).
The target of experiment [24] is rat Corticotropin Releasing Factor Receptor (CRF), Crhr1 (gene 58959) (UniProt P35353). Description: NVS_GPCR_rCRF: NovaScreen (NVS) G Protein-Coupled Receptor Assay for rat Corticotropin Releasing Factor Receptor (CRF) (AID 2283300). The method, boiled down:
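Rat cortical membranes used as receptor source in a radioligand competitive displacement binding assay; scintillation read 2 h after dosing. Primary screen run in duplicate at 25 uM; loss of signal versus DMSO baseline indicates binding.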

Chain of human MET Proto-Oncogene, Receptor Tyrosine Kinase (MET), MET (gene 4233) (P08581 whole entry, looked up): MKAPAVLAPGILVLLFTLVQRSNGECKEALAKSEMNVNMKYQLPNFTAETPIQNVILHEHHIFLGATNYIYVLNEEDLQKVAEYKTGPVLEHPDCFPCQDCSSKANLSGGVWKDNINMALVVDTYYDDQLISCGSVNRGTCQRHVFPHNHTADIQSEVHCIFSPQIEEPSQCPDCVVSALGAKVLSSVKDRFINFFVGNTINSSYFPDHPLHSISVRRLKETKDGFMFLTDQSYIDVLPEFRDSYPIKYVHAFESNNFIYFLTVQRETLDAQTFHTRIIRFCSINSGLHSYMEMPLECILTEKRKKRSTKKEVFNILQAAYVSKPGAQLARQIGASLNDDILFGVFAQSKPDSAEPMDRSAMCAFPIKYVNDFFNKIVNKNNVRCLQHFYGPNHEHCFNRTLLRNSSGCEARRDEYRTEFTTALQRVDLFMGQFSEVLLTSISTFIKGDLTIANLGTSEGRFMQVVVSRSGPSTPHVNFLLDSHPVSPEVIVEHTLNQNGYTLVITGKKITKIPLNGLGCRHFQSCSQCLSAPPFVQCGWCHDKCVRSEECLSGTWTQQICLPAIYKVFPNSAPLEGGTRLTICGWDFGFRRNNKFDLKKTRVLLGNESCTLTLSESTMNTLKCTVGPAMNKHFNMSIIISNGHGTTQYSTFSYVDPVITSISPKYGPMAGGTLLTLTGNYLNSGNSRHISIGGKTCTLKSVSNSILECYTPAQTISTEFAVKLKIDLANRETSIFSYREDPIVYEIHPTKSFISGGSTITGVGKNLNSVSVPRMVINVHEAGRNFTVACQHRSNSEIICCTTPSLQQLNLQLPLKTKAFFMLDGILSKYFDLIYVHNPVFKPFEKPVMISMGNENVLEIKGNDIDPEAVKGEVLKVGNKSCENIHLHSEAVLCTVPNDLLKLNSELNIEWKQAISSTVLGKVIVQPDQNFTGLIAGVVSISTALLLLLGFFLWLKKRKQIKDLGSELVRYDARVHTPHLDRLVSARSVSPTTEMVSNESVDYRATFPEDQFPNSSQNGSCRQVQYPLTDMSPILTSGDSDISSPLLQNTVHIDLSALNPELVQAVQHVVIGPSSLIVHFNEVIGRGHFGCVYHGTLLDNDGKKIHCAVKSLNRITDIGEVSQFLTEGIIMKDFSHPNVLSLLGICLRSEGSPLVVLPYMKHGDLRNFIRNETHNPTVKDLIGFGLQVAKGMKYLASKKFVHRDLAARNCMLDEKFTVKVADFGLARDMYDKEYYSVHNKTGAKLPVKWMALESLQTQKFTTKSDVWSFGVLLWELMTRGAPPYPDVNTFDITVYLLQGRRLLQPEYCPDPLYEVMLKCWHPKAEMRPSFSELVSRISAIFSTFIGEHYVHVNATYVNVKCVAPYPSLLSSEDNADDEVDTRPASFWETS
Chain of human Tyrosine Protein Kinase Receptor Tie-2 (Tie2), TEK (gene 7010) (Q02763 whole entry, looked up): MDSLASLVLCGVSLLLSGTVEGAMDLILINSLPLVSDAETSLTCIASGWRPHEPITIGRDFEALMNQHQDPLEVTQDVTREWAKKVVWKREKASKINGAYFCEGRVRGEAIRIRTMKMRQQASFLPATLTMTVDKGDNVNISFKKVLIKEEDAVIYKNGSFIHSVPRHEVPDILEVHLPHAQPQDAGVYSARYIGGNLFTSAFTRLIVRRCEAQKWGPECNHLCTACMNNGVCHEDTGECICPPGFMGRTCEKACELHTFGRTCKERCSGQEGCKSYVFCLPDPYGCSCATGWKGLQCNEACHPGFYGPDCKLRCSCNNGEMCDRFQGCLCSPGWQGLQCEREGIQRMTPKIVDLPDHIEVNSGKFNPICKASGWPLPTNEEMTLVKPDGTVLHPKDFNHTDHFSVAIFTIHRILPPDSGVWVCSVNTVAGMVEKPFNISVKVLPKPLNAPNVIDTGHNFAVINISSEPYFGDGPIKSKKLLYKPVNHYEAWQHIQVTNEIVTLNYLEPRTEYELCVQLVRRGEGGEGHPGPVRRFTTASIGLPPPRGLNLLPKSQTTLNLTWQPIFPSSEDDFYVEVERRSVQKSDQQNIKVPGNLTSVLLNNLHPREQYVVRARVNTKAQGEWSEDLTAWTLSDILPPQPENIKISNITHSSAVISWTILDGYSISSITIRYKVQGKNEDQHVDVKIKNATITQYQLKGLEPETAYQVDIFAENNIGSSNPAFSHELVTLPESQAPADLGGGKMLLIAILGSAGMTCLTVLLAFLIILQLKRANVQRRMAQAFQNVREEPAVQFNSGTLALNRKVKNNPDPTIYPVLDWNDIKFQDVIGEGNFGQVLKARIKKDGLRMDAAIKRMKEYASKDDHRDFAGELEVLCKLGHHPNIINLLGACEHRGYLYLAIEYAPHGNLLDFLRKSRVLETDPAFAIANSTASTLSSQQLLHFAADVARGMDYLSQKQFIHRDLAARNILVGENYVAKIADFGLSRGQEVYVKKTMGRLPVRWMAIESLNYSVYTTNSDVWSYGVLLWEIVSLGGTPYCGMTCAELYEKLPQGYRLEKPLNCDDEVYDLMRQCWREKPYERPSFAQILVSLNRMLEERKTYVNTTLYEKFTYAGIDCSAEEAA
Chain of Cellular tumor antigen p53 (Homo sapiens) (P04637 whole entry, looked up): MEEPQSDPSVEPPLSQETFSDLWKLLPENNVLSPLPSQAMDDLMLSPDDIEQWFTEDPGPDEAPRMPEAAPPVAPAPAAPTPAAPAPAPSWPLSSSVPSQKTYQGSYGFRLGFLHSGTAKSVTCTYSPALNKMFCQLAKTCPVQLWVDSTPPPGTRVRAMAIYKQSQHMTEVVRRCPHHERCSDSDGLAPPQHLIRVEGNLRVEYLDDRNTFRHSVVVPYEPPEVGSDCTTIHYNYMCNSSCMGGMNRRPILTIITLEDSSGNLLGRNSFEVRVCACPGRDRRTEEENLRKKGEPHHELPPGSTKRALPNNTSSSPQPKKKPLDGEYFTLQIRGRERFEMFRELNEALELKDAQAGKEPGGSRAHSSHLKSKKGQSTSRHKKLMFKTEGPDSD
Chain of human p21 Activated Kinase 4 (PAK4), PAK4 (gene 10298) (O96013 whole entry, looked up): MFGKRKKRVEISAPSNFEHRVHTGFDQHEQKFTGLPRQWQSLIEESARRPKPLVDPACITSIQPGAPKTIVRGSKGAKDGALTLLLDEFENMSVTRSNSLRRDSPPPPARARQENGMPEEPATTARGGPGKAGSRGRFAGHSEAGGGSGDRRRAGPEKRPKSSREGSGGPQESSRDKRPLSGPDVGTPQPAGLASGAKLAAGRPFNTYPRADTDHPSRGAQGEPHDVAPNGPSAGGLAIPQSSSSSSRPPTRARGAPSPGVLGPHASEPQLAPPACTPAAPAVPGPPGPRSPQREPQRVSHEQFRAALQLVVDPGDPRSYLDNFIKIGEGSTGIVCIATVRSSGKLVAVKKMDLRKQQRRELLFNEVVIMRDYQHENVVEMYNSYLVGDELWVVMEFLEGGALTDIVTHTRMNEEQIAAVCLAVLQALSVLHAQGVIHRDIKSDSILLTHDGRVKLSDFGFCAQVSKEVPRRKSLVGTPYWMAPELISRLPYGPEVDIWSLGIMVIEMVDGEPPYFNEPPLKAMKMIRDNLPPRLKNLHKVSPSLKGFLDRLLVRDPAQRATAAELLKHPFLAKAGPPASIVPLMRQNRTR

For the compound `O=[N+]([O-])c1ccccc1Cl`, the compound was classed as inactive in experiment [1], in [2], in experiment [3], in [4], in experiment [5] and in [6].
Consider `C=CCOC(Cn1ccnc1)c1ccc(Cl)cc1Cl` (centres undefined), for which the AC50 – broadly, the midpoint of the concentration-response curve, whichever way the signal moves – in experiment [7] was 6.22 µM (active); in [8] it was 83 µM (active) and 73.3 µM (active); in [9], 79.4 µM (active) and 77.2 µM (active); in experiment [10], 80.8 µM (active) and 83.9 µM (active). Further, the outcome in experiment [8], in [9] and in [10] was inactive.
As to `Oc1ccc(C(c2ccc(O)cc2)C(Cl)(Cl)Cl)cc1`, the AC50 in [7] is 1.06 µM (active). Further, the result in experiment [11] was inactive.
As for `CSC(=O)c1cccc2nnsc12`, the outcome in [12] and in experiment [13] was inactive.
Take `S=C(S)NCCNC(=S)S.[Mn+2].[S-]C([S-])=NCCN=C([S-])[S-].[Zn+2]`: the outcome in experiment [14], in experiment [15], in [18] and in experiment [23] was inactive. The half-maximal activity concentration (AC50) in [16] was 3.99 µM (active) and 2.8 µM (active); in experiment [17] it was 233 nM (active) and 815 nM (active); in experiment [18], 18.2 µM (active); in experiment [19] it was 7.49 µM (active) and 1.15 µM (active); in experiment [20] it was 11 µM (active) and 4.32 µM (active) and 18.9 µM (active); in experiment [21] it was 5.61 µM (active) and 263 nM (active). Besides, the AC50 in [22] is 9.01 µM (active) and 2.11 µM (active) and 12.8 µM (active); in [24], 25 µM (active).
